Compound activity deposited in PubChem BioAssay by National Center for Advancing Translational Sciences (NCATS).
Sampled rows, rich in hits. Any-hit rate of the full collection: about 17%.
HepG2 viability = kills HepG2 cells in TGF-b inhibitor counter-screen | HepG2 CAGA-GFP viability, ATP luminescence, 18 h | Potency, µM (titrated, usually from 46.1 µM), for inactives: top-dose activity change, negative = cytotoxicity, usual class: cytotoxic | actives 0.76% (n = 410,000) | AID 588856
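HepG2 CAGA-GFP cells (1000/well, DMEM with 1% FBS) received compound, then TGF-beta at 500 pg/mL final, and were incubated 18 hours at 37 degrees C. Viability was read by CellTiter-Glo luminescence. Media-only wells were set as complete cell-killing and DMSO as no toxicity.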
S2 tox = viability counter-screen for ATXN expression inhibitors; Potency, µM (highest dose often 56.7 µM), most hits filed as cytotoxic; actives 0.49% (n = 400,000); S2 cells (HEK-293 line with an ATXN2-luciferase reporter) viability, CellTiter-Fluor protease fluorescence, 24 h; note: nearly all actives have a fitted effect of over 40% in size
ATXN2 expr inh = reduces ATXN2 reporter expression in HEK-293 cells | HEK-293 ATXN2-luciferase reporter, luminescence, 24 h | Potency, µM (doses to about 57 µM), for the others: at the top dose activity change, negative = inhibition, actives largely listed as inhibitors | actives 0.72% (n = 360,000) | AID 1745845; note: % is set by controls: 0 for no effect and ±100 for the full control effect; nearly all actives have a fitted effect of over 55% in size
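ATXN2-luciferase reporter cells (luciferase flanked by upstream and downstream ATXN2 gene portions) were treated 24 h at 37 °C with compounds at up to 57 uM. SteadyGlo luminescence gave expression; GF-AFC fluorescence gave viability.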
DT40 TDP1 CPT = DT40-hTDP1 cell growth loss with CPT. chicken DT40 Tdp1-/-;hTDP1 cells + 20 nM CPT, ATP luminescence, 48 h. Potency, µM (titrated, usually from 46.2 µM), inactives show at the highest dose activity change, negative = growth inhibition, actives largely listed as inhibitors. actives 12% (n = 420,000). AID 686979; note: % is set by controls: 0 for no effect and ±100 for the full control effect; nearly all actives have a fitted effect of over 55% in size
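Cell growth measured by CellTiter-Glo luminescence after a minimum 48 h, 37 C compound exposure with 20 nM CPT in Tdp1-knockout DT40 cells stably expressing hTDP1, seeded 400/well; qHTS titration format.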
TGFb SMAD3 inh = blocks TGF-b signaling; actives 1.2% (n = 410,000); Potency, µM (top dose mostly 46.1 µM), without a hit: at the highest dose activity, negative = inhibition, most hits filed as inhibitors; AID 588855; HepG2 CAGA-GFP TGF-b/SMAD3 reporter, GFP fluorescence, 18 h; TGF-beta stimulated, 500 pg/mL final; note: % is set by controls: 0 for no effect and ±100 for the full control effect; nearly all actives have a fitted effect of over 65% in size
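Read-out: total well GFP (ex488/em500-530) summed from mean per-cell fluorescence. Cells: HEPG2 CAGA-GFP, 1% FBS DMEM, 18 h at 37 degrees C with 500 pg/mL final TGF-beta. Unstimulated wells served as the full-inhibition control; stimulated DMSO wells = 0%.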
TDP1 cell noCPT = qHTS for Inhibitors of human tyrosyl-DNA phosphodiesterase 1 (TDP1): qHTS in cells in absence of CPT; Potency, µM (titrated, usually from 46.2 µM), without a hit: top-dose activity change, negative = growth inhibition, most hits filed as inhibitors; DT40 Tdp1-/- hTDP1 cells, no CPT, ATP luminescence, 48 h; actives 15% (n = 420,000); note: % is set by controls: 0 for no effect and ±100 for the full control effect; nearly all actives have a fitted effect of over 55% in size
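Seeded 400 DT40-hTDP1 cells/well (vehicle DMSO, no 20 nM CPT); pinned compounds; ≥48 hr at 37 °C; CellTiter-Glo luminescence as viability measure.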
Starred values were filed as active, the others as inactive; i = inactive; ? = inconclusive; . = no result shown; ! = a repeat was not active. Calls come from the whole dose curve; as a rule, active = well fitted curve in the direction sought with a large enough effect; inconclusive = small, poorly fitted or top-dose-only effect, or another doubt; inactive = no such curve, though single readings can be large; an effect the other way counts as inactive or inconclusive. Potency is the fitted concentration of half-maximal effect.

SMILES | HepG2 viability | S2 tox | ATXN2 expr inh | DT40 TDP1 CPT | TGFb SMAD3 inh | TDP1 cell noCPT
CCNC(=O)C1CCCN(C(=O)c2ccc(C#N)cc2)CC1 (stereo not given) | 0% | i | 2% | -19% | -4% | -1%
O=C(CNC(=O)c1ccc(S(=O)(=O)N2CCCC2)cc1)N/N=C/c1ccccc1Cl | 26% | i | -8% | ? | 29% | 13µM*
CCCn1cnnc1CNC(=O)[C@H]1O[C@@H](n2cnc3c(N)ncnc32)[C@H](O)[C@@H]1O | -7% | i | 4% | 11% | 7% | 7%
O=S(=O)(NCC(c1ccco1)N1CCc2ccccc21)c1ccccc1 (stereo not given) | 0% | i | -7% | 23µM* | ? | 18µM*
O=C(O)c1cccc(Nc2nc(-c3ccc([N+](=O)[O-])cc3)nc3ccccc23)c1 | 7% | i | 9% | -30% | 6% | 7%
Cc1c(Cl)cccc1NC(=O)Nc1nnc(N(C)Cc2ccccc2)s1 | -2% | . | . | ? | i | -27%
COc1ccc(/C=C/C(=O)Nc2ccc(Cl)c(Cl)c2)cc1 | -51% | i | 12% | ? | -26% | ?
CCN(CC)c1ccc(/C=N/Nc2nc(C)cc(=O)[nH]2)c(O)c1 | -31% | ? | ? | 0.021µM* | ? | 0.021µM*
O=C(COc1ccccc1)Nc1ccccc1Cl | 3% | i | . | -11% | 9% | -10%
COc1ccc(S(=O)(=O)NC(=O)C2(C)CCN2C(=O)CCc2ccc(Cl)cc2Cl)cc1 (stereo not given) | -2% | i | -8% | -15% | 2% | -17%
COc1ccc(C2/C(=C(/O)c3ccc(F)cc3)C(=O)C(=O)N2CCCN2CCOCC2)cc1OC (stereo not given) | -9% | i | . | -2% | -3% | -11%
COc1cccc(C(=O)NC(Cc2ccccc2)c2ccc3c(c2)OCCCO3)c1 (stereo not given) | -16% | i | -4% | ? | 16% | ?
COC(=O)Cc1[nH]n(-c2nc3ccccc3s2)c(=O)c1C(C)=Nc1ccc(Cl)cc1 | -9% | i | . | 10µM* | -12% | 21µM*
CCOC(=O)[C@]12CCCC=C1N(Cc1cccc3ccccc13)C(=O)[C@H](CC(=O)N1CCCCC1)C2 | . | ? | -20% | 18µM* | . | 26µM*
CC(C)(C)c1ccc(OCCCCCCN2CCNCC2)cc1 | -173% | ? | ? | 18µM* | ? | 8.2µM*
Cc1cc(C)n(-c2ccc3cccc(NS(C)(=O)=O)c3n2)n1 | -4% | i | ? | 5.2µM* | -1% | 5.8µM*
COc1ccc(-c2noc(N3CCC(C(=O)N4CCN(c5ccccn5)CC4)CC3)n2)cc1 | -27% | i | ? | 23µM* | -6% | 10µM*
CNC(=S)N/N=C/c1cn(CCOc2cccc(OC)c2)c2ccccc12 | -26% | ? | -2% | 8.2µM* | -3% | 13µM*
CCC1CCCCN1CCCNC(=O)c1cn(CC)c2ccc(S(=O)(=O)N(C)C3CCCCC3)cc2c1=O (stereo not given) | -55% | ? | -8% | ? | ? | 21µM*
Brc1csc(CN2CCc3nc(Nc4ccccc4)ncc3C2)c1 | -42% | ? | -16% | 21µM* | 13µM* | 23µM*
Cc1ccc2c(c1)N=C(c1ccc(Cl)cc1)CO2 | -60% | i | 73% | ? | 22% | 23µM*
COc1ccc(CN(C)C(=O)c2cccc(NC(=O)CC3SC(N4CCCCC4)=NC3=O)c2)c(OC)c1 (stereo not given) | -13% | ? | 20µM* | 5.2µM* | -28% | 5.2µM*
COc1ccc(/C=N/Nc2nc(C)cc(-c3ccccc3)n2)cc1OC | -34% | i | -8% | -124% | -15% | ?
CCN(Cc1ccccc1)C(=O)CN1C(=O)COc2ccc(S(=O)(=O)N3CCOCC3)cc21 | -1% | . | . | ? | -10% | -26%
CC1=NN(C(N)=S)C(=O)C1N=Nc1cccc(Cl)c1C (stereo not given) | -4% | ? | . | 13µM* | 14% | 8.2µM*
SMILES | HepG2 viability | S2 tox | ATXN2 expr inh | DT40 TDP1 CPT | TGFb SMAD3 inh | TDP1 cell noCPT
Cc1nc(-c2ccc(C(=O)Nc3cccc(F)c3)cc2)cs1 | -50% | i | ? | -28% | -6% | ?
CCCn1c(=O)[nH]c(=O)c2c1nc(-c1ccc(C#N)cc1)n2CCOC | -9% | i | 8% | 6% | 0% | -17%
COc1ccc(CNC(=O)OC2CC3CC2[C@H]2CCCCN2C3=O)cc1 (stereo not given in full) | . | i | 10% | 9% | . | -9%
O=[N+]([O-])c1cc2c(cc1Br)-c1ccccc1C2 | -97% | ? | . | -9% | ? | 26µM*
Cc1n[nH]c(C)c1S(=O)(=O)N1CCCC(C(=O)Nc2ccc(Cl)cc2)C1 (stereo not given) | -5% | ? | ? | ? | ? | 7.3µM*
O=C(NCC(c1ccc(F)cc1)N1CCOCC1)c1ccc(OCc2ccccc2)cc1 (stereo not given) | -28% | ? | 3% | 18µM* | -28% | 21µM*
COc1ccc(-n2nc3c(N4CCCC(C(=O)NCc5ccccc5C)C4)nnc(C)c3c2C)cc1 (stereo not given) | -74% | . | . | 2.9µM* | 5µM* | 5.2µM*
O/N=C/c1ccccc1Oc1ccc(Cl)cc1 | -33% | i | . | ? | ? | 16µM*
CCOC(=O)N1CCN(CC(O)COc2ccc3c(c2)CCC3)CC1 (stereo not given) | 5% | i | 7% | -10% | -5% | 4%
O=C(Nc1cccc(C(=O)N2CCCCC2)c1)C1CCCCC1 | 1% | i | 9% | -16% | 12% | -5%
COc1cc2nc(N3CCN(C)CC3)nc(NC3CC3)c2cc1OC | . | . | . | 11µM* | . | 10µM*
COC(=O)/C=C\C(=O)OC | . | i | 7% | . | . | .
COc1ccc(-c2nn(-c3ccccc3)cc2C(=O)N(C)CC(=O)Nc2ccc(N3CCOCC3)cc2)cc1 | 6% | i | 0% | -4% | -14% | -25%
COc1ccc(CCNC(=O)Cc2c(C)c3cc4c(C)coc4c(C)c3oc2=O)cc1 | -6% | . | . | -11% | -3% | ?
